# Bioassay records deposited in PubChem BioAssay by Buhrlage Lab, Dana-Farber Cancer Institute and Novartis Institutes for BioMedical Research (Cambridge, Mass).
# USP10 inh – human USP10 deubiquitinase inhibition; inhibition, % at 20 µM; 47,000 compounds, 1.1% hits; purified USP10, Ub-rhodamine fluorescence, 60 min
# USP7 inh – inhibitors of human USP7 deubiquitinase; Q93009; inhibition, % at 20 µM; 47,000 compounds, 0.3% hits; purified USP7, Ub-rhodamine cleavage fluorescence
# Target sequence (Q93009 whole entry, looked up): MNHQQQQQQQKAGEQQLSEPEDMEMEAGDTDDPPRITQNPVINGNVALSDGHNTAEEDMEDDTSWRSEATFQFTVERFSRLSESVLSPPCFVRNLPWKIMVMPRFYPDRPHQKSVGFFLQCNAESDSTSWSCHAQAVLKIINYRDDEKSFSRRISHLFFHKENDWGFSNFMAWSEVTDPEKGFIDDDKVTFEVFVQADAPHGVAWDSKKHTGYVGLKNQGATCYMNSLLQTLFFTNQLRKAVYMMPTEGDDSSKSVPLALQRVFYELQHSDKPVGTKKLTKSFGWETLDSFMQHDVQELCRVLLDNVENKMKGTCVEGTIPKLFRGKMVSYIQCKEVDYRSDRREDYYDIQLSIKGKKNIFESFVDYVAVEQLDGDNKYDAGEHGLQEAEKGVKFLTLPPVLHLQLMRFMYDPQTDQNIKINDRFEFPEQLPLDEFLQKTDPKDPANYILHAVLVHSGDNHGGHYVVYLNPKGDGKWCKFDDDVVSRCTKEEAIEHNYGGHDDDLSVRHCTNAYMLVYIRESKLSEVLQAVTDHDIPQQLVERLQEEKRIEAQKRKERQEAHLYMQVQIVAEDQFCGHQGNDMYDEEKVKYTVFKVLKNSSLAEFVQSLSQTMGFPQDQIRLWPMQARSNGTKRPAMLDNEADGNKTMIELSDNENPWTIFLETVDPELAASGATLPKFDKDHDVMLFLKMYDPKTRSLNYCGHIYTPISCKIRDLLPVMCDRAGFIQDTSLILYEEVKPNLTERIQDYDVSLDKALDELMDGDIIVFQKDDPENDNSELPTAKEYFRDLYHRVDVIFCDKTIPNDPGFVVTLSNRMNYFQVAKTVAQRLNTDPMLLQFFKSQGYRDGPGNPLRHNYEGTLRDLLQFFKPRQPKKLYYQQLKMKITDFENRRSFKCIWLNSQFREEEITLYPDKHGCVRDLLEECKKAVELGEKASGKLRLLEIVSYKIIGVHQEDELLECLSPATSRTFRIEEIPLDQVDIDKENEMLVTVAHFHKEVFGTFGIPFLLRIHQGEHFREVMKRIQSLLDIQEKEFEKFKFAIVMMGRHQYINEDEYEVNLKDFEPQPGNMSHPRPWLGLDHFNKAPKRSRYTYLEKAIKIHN
# OTUD3 inh – human OTUD3 deubiquitinase inhibition. Q5T2D3. purified OTUD3, Ub-rhodamine fluorescence, 2 h. inhibition, % at 25 µM. 47,000 compounds, 0.7% hits. AID 1645858
# UCHL1 block – blocks human UCHL1 ubiquitin-rhodamine cleavage | P09936 | purified UCHL1, Ub-rhodamine cleavage fluorescence | inhibition, % at 20 µM | 47,000 compounds, 0.2% hits | AID 1645859
# * hit, by the source's call. Rows were chosen to be rich in hits. Some 1.7% of all compounds tested hit in one or more screens of this group. No stated cut-off is given here; in the data, active means inhibition above about 30%; inactive means the rest.
SMILES,USP10 inh,USP7 inh,OTUD3 inh,UCHL1 block
Cc1ccc(-c2nc(-c3ccccc3)c(S(=O)(=O)CC(=O)Nc3ccc(C)c(C)c3)[nH]2)cc1,23,13,32*,8
COc1cccc(CN2Cc3ccccc3OC3(CCC(CO)CC3)C2)c1OC (centres undefined),0,2,-14,1
O=C(Nc1ccccc1F)C1Cc2ccccc2N1C(=O)c1ccccc1 (centres undefined),-6,-4,-22,-4
COc1ccc(Cl)cc1NC(=O)Cn1c(=O)n(CCC(=O)NC2CCCC2)c(=O)c2ccccc21,43*,-7,6,2
Cc1noc(C)c1CN1CCC(NC(=O)c2ccc3[nH]ccc3c2)C1 (centres undefined),-1,4,0,1
COc1ccc(NC(=O)Cn2c(=O)n(CCC(=O)NCc3ccccc3)c(=O)c3sccc32)cc1Cl,49*,20,5,4
O=c1c(O)c(-c2ccc(O)c(O)c2)oc2cc(O)cc(O)c12,17,-8,95*,34*
Cc1ccc(-n2cc(C(=O)c3ccccc3OC(=O)c3cccc(Br)c3)cn2)cc1,6,2,-7,2
CC(=O)NCCc1ccc(O)cc1,2,1,-3,-2
COc1ccc(Cc2nnc(NC(C)c3ccccc3)[nH]c2=O)cc1 (centres undefined),31*,15,10,4
COc1ccc(C(=O)C(C)OC(=O)c2cccc(S(=O)(=O)Nc3cc([N+](=O)[O-])ccc3OC)c2)c(OC)c1 (centres undefined),37*,17,0,6
COc1ccc(Cl)cc1C(=O)NNC(=O)c1cc(-c2ccccc2)n[nH]1,40*,15,2,0
COc1cc(O)c2c(c1)C(=O)c1cc3c(c(O)c1C2=O)C(OC1OC(C)C(OC)C(O)C1OC)C(OC)C(C)(O)C3=O (centres undefined),-4,-141,-149,-149
O=C(Cn1c(=O)c2sccc2n(CC(=O)NCCC2=CCCCC2)c1=O)NCc1ccccc1Cl,37*,18,2,2
COc1cccc(NC(=O)CSc2cc(C)c3cc(S(=O)(=O)N(C)C)ccc3n2)c1,-9,-1,-12,-4
CCOc1cc(CNC(=O)Cc2c(C)n[nH]c2C)ccc1OC,-1,2,0,1
COc1ccc(-c2c[nH]n3c(=O)c(CCO)c(C)nc23)cc1OC,3,4,-2,0
O=C1NC[C@@H](CCC(=O)N2CCCC2)N2C[C@@H](NCc3ccccc3)C[C@@H]12,-2,30*,-14,-2
COc1ccc(C(=O)N2CCN(c3nnc4ccccn34)CC2)cc1,0,-5,-10,-1
C=C1O[C@](CO)(n2cnc3c(N)ncnc32)[C@@H](O)[C@H]1O,-5,-4,-3,-3
Cc1csc2ncc(C(=O)N3CCN(c4ccccc4F)CC3)c(=O)n12,-9,-4,38*,-4
O=C(Cn1c(=O)n(CC2CCC(C(=O)NCCc3ccccc3)CC2)c(=O)c2ccccc21)NCc1ccco1 (centres undefined),29,-1,-1,-2
CC(OC(=O)c1ccc(NS(=O)(=O)c2ccc3c(c2)OCCO3)cc1)C(=O)Nc1cccc2ccccc12 (centres undefined),8,6,-14,-2
O=C(CCc1nnc2n(Cc3ccccc3Cl)c(=O)c3ccccc3n12)NCc1ccccc1,15,7,11,0
COc1ccc(C(=O)Nc2ccccc2C(=O)NC(Cc2ccc(O)cc2)C(=O)NNC(=O)Cc2ccc(OC)c(OC)c2)cc1 (centres undefined),67*,5,-2,3
SMILES,USP10 inh,USP7 inh,OTUD3 inh,UCHL1 block
O=C(c1n[nH]c2c1CCC2)N1CCCC(c2ccncn2)C1 (centres undefined),1,2,-2,-1
COc1ccc2c(C)cc(SCC(=O)Nc3nsc(-c4ccc(C)cc4)n3)nc2c1,6,1,47*,-1
Clc1ncccc1-c1nc2ccccc2n1Cc1ccccc1,-6,-20,-14,-5
COc1ccc(-c2nc(SCC(=O)Oc3c(C)cccc3C)n3[nH]c(=O)cc3n2)cc1,46*,0,14,0
Cc1ccc(OCC(=O)Nc2ccc(NC(=O)c3cccc(Cl)c3)cc2)cc1C,4,8,12,-2
CCCOc1ccc(C(=O)Nc2ccc(S(=O)(=O)Nc3cc(C)nc(C)n3)cc2)cc1,0,-3,57*,1
O=C1c2ccccc2NC2(C(=O)Nc3ccc(Br)cc32)N1c1ccccc1 (centres undefined),6,-7,76*,6
O=c1oc2ccccc2cc1-c1nc(-c2ccc(Oc3ccccc3)cc2)cs1,0,70*,-29,9
COc1ccc(-c2nc(C)c(C(=O)NCCc3ccc(S(N)(=O)=O)cc3)s2)cc1,30*,-1,2,-1
